Several values for one entry are separate records, joined by “and”; a condition that tells them apart may be missing. Equal entries are not always repeated. About 3,000 (1%) of roughly 290,000 compounds were called active. This is one part of a sample in which actives are shown more often than they occur. No stated cut-off is given here; in the data, active means inhibition mostly above about 36% (no sharp cut-off); inactive means mostly below about 34%.
assay: inhibition of NOD1-driven NF-kB reporter – cell-based, luminescence, uHTS, primary screen (AID 1578); conditions: NOD1-driven NF-kB luciferase reporter cells, at 4 µM, hits give high values;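 further: HEK-293T reporter cells stimulated with the NOD1 agonist gamma-tri-DAP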

SMILES	inhibition
O=C(C1=C[C@@H](c2csc3ccccc23)C[C@@H](OCCCCO)O1)N1CCN(Cc2ccc3c(c2)OCO3)CC1	-7.2% (inactive)
Cc1cc(C2=NNC(=NC3CC3)SC2)c(C)n1-c1ccccc1	98.3% (active)
CC(=O)Nc1ccc(NC(=O)CSc2nnc(NC(=O)C3CC3)s2)cc1	-6.1% (inactive)
N#C/C(=C(/O)c1ccco1)c1nc2ccccc2s1	-3.1% (inactive) and -9.8% (inactive)
Cc1ccc2[nH]cc(/C=C/c3cc[n+](C)cc3)c2c1	4.2% (inactive)
CC(C)C(=O)NC(NC1CCS(=O)(=O)C1)C(Cl)(Cl)Cl (configuration not stated)	-26.8% (inactive)
Cc1[nH]nc2c1C(c1cccnc1)N(c1ccc(Br)cc1)C2=O (configuration not stated)	43.6% (active)
COc1cc(CNc2cccc(C(=O)O)c2)cc(Br)c1OCC(=O)NC(C)(C)C	94.3% (active)
CN=c1scc(-c2cccs2)n1/N=C/c1ccc(O)c(O)c1O	-24.6% (inactive)
COc1ccc2cc3cc(C(=O)NCCC(C)C)oc3nc2c1	-9.5% (inactive)
O=c1cc(C(F)(F)F)oc2c1ccc1ccccc12	-3.4% (inactive)
Cc1ccc(NC2CCCN(C(=O)c3cccc(-c4ncc[nH]4)c3)C2)cc1C (configuration not stated)	-0.1% (inactive)
O=C(CN1CCCc2ccccc21)NC(=O)NCc1ccccc1	-4.3% (inactive)
Cc1ccccc1C(=O)N1CCN(C(c2ccccc2)c2ccccc2)CC1	-1.2% (inactive)
O=C(CSc1nnc(-c2cccnc2)n1Cc1ccco1)Nc1cccc(O)c1	-18.5% (inactive)
O=C(c1c[nH]c2ccccc12)C(Cl)c1ccccc1 (configuration not stated)	96.9% (active)
O=C(O)CCCN1C(=O)/C(=C\c2ccco2)SC1=S	-3.5% (inactive)
O=C(Nc1cccc(NC(=O)c2cncc(Br)c2)c1)c1cncc(Br)c1	-16.9% (inactive)
CCOC(=O)c1c(-c2ccc(C)o2)csc1NC(=O)CN1CCOCC1	14.9% (inactive)
CCCc1nc2c([nH]1)c(=O)n(C)c(=O)n2C	-7.1% (inactive)
COc1ccc(-c2cc(C3CC3)nc3sc(C#N)c(N)c23)cc1	7.9% (inactive)
O=C(O)c1cc(=O)n(Cc2ccccc2)c(=O)[nH]1	-11.6% (inactive)
COc1ccc(S(=O)(=O)Nc2ccccc2C(=O)N2CCCCC2)cc1C	-14.5% (inactive)
O=C(N/C(=C/c1ccc(Br)cc1)C(=O)N1CCOCC1)c1ccco1	-24.4% (inactive)
Cc1cc(C)n2nc(SCc3cccc(S(=O)(=O)N(C)C)c3)nc2n1	7.2% (inactive)

SMILES	inhibition
C(=N\Nc1nc2ccccc2[nH]1)/c1ccccn1	59.4% (active)
COc1ccc(OC)c(Nc2nc(-c3c(C)nc4ncccn34)cs2)c1	-9.4% (inactive)
Cc1nn(Cc2ccc(C(=O)N3CCN(C(=O)c4ccco4)CC3)o2)c(C)c1[N+](=O)[O-]	-22.1% (inactive)
O=C(CNc1ccccc1)N/N=C/c1c(O)ccc2ccccc12	-10.9% (inactive)
CC/C=C/C(=O)N1CC2(CC(c3cccc(NC(=O)c4ccccc4)c3)=NO2)C[C@@H]1C(N)=O (some centres not stated)	20.5% (inactive)
CN(C)/C=C1\N=C(c2cccnc2Oc2ccc(Cl)cc2)OC1=O	-11.9% (inactive)
O=C(COC(=O)c1ccccc1Br)NCc1ccccc1	-32% (inactive)
O=C(CN1CCc2ccccc2C1)Nc1cc(S(=O)(=O)N2CCOCC2)ccc1N1CCOCC1	-17.8% (inactive)
Nc1nc(-c2ccccc2)c(N=Nc2cccnc2)s1	69.6% (active)
Cc1ccc(-n2ncc3c(SCc4cccnc4)ncnc32)c(C)c1	1.6% (inactive)
Cc1ccc(C(=O)CSc2ncnc3sc4c(c23)CCC(C)C4)cc1 (configuration not stated)	-2.7% (inactive)
O=C(c1ccccc1)N1CCCCC(S(=O)(=O)c2ccccc2)C1=O (configuration not stated)	19.8% (inactive)
O=C(N=C1SC2CS(=O)(=O)CC2N1c1ccc(OC(F)(F)F)cc1)C1CC1 (configuration not stated)	-27.3% (inactive)
NS(=O)(=O)c1cccc(NC(=O)CSc2nn(-c3ccccc3)c(=S)s2)c1	39.5% (inactive)
CCOc1cc(/C=C2/NC(=S)NC2=O)ccc1OCc1ccc([N+](=O)[O-])cc1	-30% (inactive)
Cc1sc2ncn(CC(=O)NCC(=O)N(C)Cc3ccccc3)c(=O)c2c1C	-12.2% (inactive)
Cc1cc(/C=C2/NC(=O)NC2=O)c(C)n1-c1ccccn1	-34.5% (inactive)
O=C(O)CCN1C(=O)c2ccc(Oc3ccc([N+](=O)[O-])cc3)cc2C1=O	-1.1% (inactive)
CCOC(=O)C1CCN(CC(O)COCc2ccc(Cl)cc2)CC1 (configuration not stated)	-12.3% (inactive)
CC(=O)N1CCc2cc(S(=O)(=O)Nc3cccc(C(F)(F)F)c3)ccc21	30.6% (inactive)
N#C/C(=C\c1ccc(Cl)c([N+](=O)[O-])c1)c1ccccn1	47.2% (active)
O=C(N/N=C/c1ccccn1)c1ccc(NC(=O)c2cccc([N+](=O)[O-])c2)cc1	-22.2% (inactive)
Cc1ccc2c(Cl)cc(Cl)c(OCC(=O)NCc3ccco3)c2n1	101% (active)
N#Cc1cc(NCC2CCCO2)c([N+](=O)[O-])cc1C#N (configuration not stated)	-23.8% (inactive)
COc1cc(C=O)ccc1OC(=O)c1ccc(C(C)C)cc1	-9.5% (inactive)

SMILES	inhibition
Cc1nn2c3ccccc3n(Cc3ccccc3)c2nc1=O	-20.5% (inactive)
O=C(NC(=S)NCc1ccccc1)C1CCCCC1	11.8% (inactive)
Cc1ccc(NC(=O)/C=C/c2cccc(C(F)(F)F)c2)cc1	15.4% (inactive)
O=C(c1ccc2c3c(cccc13)CC2)C1CCCN(C(=O)c2ccc[n+]([O-])c2)C1 (configuration not stated)	10.8% (inactive)
CCOc1ccc(CC2NCCc3cc(OCC)c(OCC)cc32)cc1OCC (configuration not stated)	-27.9% (inactive)
Cc1sc(NC(=O)Nc2ccccc2)c(C(N)=O)c1C	-40.3% (inactive)
O=c1cc(C(F)F)oc2c1ccc1ccccc12	27.3% (inactive)
c1ccc(-c2noc(-c3ccc4c(c3)OCO4)n2)nc1	64.7% (active)
CCOc1ccccc1NC(=O)c1cc(C(=O)c2cc(OC)ccc2O)coc1=N	-9.3% (inactive)
Cc1cccc(C(=O)C2CCN(S(=O)(=O)c3cccc(C(=O)O)c3)CC2)c1	12.2% (inactive)
O=C(N/N=C/c1c(O)n(Cc2ccccc2)c(=O)c2ccccc12)c1cccnc1	-5.8% (inactive)
COc1cc(-c2noc(C)c2-c2ccc3[nH]ccc3c2)cc(OC)c1OC	33.3% (inactive)
CC(C)(C)N1CC(COc2ccccc2)OC1=O (configuration not stated)	-21.9% (inactive)
O=[N+]([O-])c1cc(CN2CCCC2)c2cccnc2c1O	2.2% (inactive)
CCCCC[n+]1cccc2c3ccccc3ccc21	33.7% (inactive)
O=C(Nc1ccc(OCC(F)(F)C(F)F)c(C(F)(F)F)c1)c1ccccc1O	77.1% (active)
Fc1ccc(CSc2ncnc3nc[nH]c23)cc1	-14.8% (inactive)
O=C(CSc1ncccn1)Nc1ncc(C(F)(F)F)cc1Cl	-20.5% (inactive)
CCN1CCCC1CNC(=O)C(=O)NC1CC1 (configuration not stated)	40.8% (active)
CCc1ccc2c(CN3CCN(S(=O)(=O)c4ccc5c(c4)OCCO5)CC3)cc(=O)oc2c1	-2.7% (inactive)
S=c1nc(-c2ccccc2)[nH]c2ccccc12	-26.9% (inactive)
CCOCCCNC(=S)N1CCN(Cc2ccco2)CC1	57.4% (active)
CCN(CC)S(=O)(=O)c1cc(NC(=O)Cn2ncc(Cl)c(Cl)c2=O)ccc1C	62.3% (active)
COc1ccc(NC(=O)CN(c2ccc(OC)cc2)S(=O)(=O)c2c(C)nn(C)c2C)cc1	-15.1% (inactive)
CCO[C@@H]1OC(C(=O)N2CCOCC2)=C[C@H](C)[C@H]1CCCO	-28.1% (inactive)

SMILES	inhibition
CN1CCCC1=Nc1c2c(nc3ccccc13)N(C)CC2	-12.3% (inactive)
O=C(O)c1cccc(NC(=S)N/N=C/c2ccccn2)c1	68.3% (active)
Cc1ccc(NC(=O)CCn2cccc2)cc1	3.6% (inactive)
CCOc1ccc(C(=O)/C=C/c2ccc(OC)c(OC)c2)cc1	51.4% (inactive)
Cc1cc(C(C)(C)C)ccc1OCCCCN1CCCC1	-74.5% (inactive)
C=CCC1(CC=C)CCCN1C(=O)c1cc(COc2cccc(OC)c2)on1	0.2% (inactive)
COCCCNCCCCOc1cccc(Br)c1	-2.3% (inactive)
Cc1ccc(S(=O)(=O)N2CCCCC2C(=O)N(C)c2ccccc2)cc1 (configuration not stated)	-15.4% (inactive)
COc1ccc(/C=C2\CCC(C3CCCC3)C2=O)cc1Cn1nc(C)cc1C (configuration not stated)	26.4% (inactive)
Fc1ccc(NC(=S)Nc2ccc(F)c(Cl)c2)cc1Cl	74.1% (active)
Clc1cncc(Cl)c1N/N=C/c1ccccc1	-10.5% (inactive)
CC(O)[C@H]1CNC(=O)C(=O)N1CCCCC1CCCCC1 (some centres not stated)	-9.4% (inactive)
CCCC(=O)NC(=S)Nc1cccc(Cl)c1N1CCCC1	-26.8% (inactive)
CC(C)(C)c1nc(CN2CCCCC2)cc(CN2CCCCC2)c1O	-2.5% (inactive)
Fc1cccc(CNc2ncnc3cc(Cl)ccc23)c1F	0.2% (inactive)
O=C(CCS(=O)(=O)c1ccccc1)Nc1ccc2c(c1)OCO2	-59.3% (inactive)
O=C(NC(=S)Nc1cccc2cccnc12)c1ccccc1	-2.9% (inactive)
Cc1ccc(C)c(-n2nnnc2SCC(=O)Nc2c(C)n(C)n(-c3ccccc3)c2=O)c1	-6.2% (inactive)
Cc1ccc(Cl)cc1N1CCN(S(=O)(=O)c2ccc3[nH]c(=O)ccc3c2)CC1	5.1% (inactive)
O=C(O)c1ccc(N2C(=O)/C(=C/C=C/c3ccccc3)SC2=S)cc1	-13.7% (inactive)
CC1CC(C)CN(S(=O)(=O)N2CCCC(C(=O)NCCCN3CCOCC3)C2)C1 (configuration not stated)	16.8% (inactive)
Cc1cccc(-n2ncc3c(N(C)C4CCCCC4)ncnc32)c1	27.6% (inactive)

Reference: PubChem BioAssay AID1578 (Sanford-Burnham Center for Chemical Genomics, 2009)
